Experimental data: PubChem BioAssay AID777 (Sanford-Burnham Center for Chemical Genomics, 2007)
Out of some 96,000 compounds screened, about 19,000 (20%) were called active. Only a sample is shown. Unmarked numbers belong to inactive results.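 Rule for the calls: active = blocking of liver enzyme CYP2C9 beyond about 50% at 5 µM (limit read from the data); inactive = the rest.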

The compounds below were run against Cytochrome P450 2C9 (Homo sapiens) (UniProt P11712) (assay: blockers of cytochrome P450 2C9 activity – biochemical, luminescence, ADME assay, primary screen (AID 777)). Conditions: CYP2C9 Supersomes, luciferin-H conversion, at 5 µM, hits give high values.
Cytochrome P450 2C9 (Homo sapiens), sequence (P11712 whole entry, looked up): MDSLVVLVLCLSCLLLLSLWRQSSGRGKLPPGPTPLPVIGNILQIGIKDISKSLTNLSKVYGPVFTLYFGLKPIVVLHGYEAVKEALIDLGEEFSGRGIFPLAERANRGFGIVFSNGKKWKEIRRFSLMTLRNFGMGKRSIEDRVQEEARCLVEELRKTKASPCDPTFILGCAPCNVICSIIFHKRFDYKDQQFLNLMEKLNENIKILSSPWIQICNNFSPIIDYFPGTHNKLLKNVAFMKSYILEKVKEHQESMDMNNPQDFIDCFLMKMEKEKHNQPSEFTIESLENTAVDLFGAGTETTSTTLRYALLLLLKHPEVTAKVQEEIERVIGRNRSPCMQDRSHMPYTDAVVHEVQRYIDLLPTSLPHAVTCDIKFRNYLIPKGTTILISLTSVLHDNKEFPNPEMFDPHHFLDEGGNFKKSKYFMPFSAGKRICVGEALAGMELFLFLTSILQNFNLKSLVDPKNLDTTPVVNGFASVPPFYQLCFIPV

Compound	inhibition
O=C(CSc1nnc(-c2ccncc2)n1C1CCCCC1)Nc1ccccc1	38.6%
COC(=O)c1ccccc1Sc1c(/C=N/OCc2ccc(Cl)cc2)c(C(F)(F)F)nn1C	89.6% (active)
Cc1cc(C)c2c(c1)cc(C)c1nnc(SCC(=O)Nc3cc(C)on3)n12	10.5%
CCOc1ccc(CCNC(=O)C(CC)n2nc(C)n3c(cc4sccc43)c2=O)cc1OCC (stereo not given)	51.6% (active)
COc1c(C(=O)N2CCCC2)ccc2ccccc12	-19.3%
CC(=O)N(CN1C(=O)C2CC=CCC2C1=O)c1cccc(Cl)c1 (stereo not given)	12.2%
Cc1cc(C)cc(OCc2nnc(SCC(=O)OC3CCCCC3)o2)c1	-1.3%
Cc1nnc(SCC(=O)NCCOc2ccc(Cl)cc2)n1-c1ccccc1	37.2%
CC1CN(C(=O)CN2C(=O)NC(C)(c3ccccc3)C2=O)CC(C)O1 (stereo not given)	-27.2%
Cc1cc(C)n(C(=O)c2ccc(S(=O)(=O)N3CCCC3)cc2)n1	86.9% (active)
CC1CCN(C(=O)Cn2cc(C(=O)c3ccco3)c3ccccc32)CC1	28.3%
CC(C)n1c(C(O)c2ccccc2)nc2ccccc21 (stereo not given)	-0.4%
COCCOC(=O)C1=C(C)N=c2s/c(=C\c3cccs3)c(=O)n2C1c1cccs1 (stereo not given)	41.5%
CCOC(=O)CSc1nnc(NC(=O)c2cccc(S(=O)(=O)N3CCCCC3)c2)s1	35.5%
CCN1CCN(CCCCOc2ccccc2F)CC1	15.7%
Cc1ccccc1N/N=C/c1ccc(N2CCOCC2)cc1	-0.6%
COCCn1c(=O)[nH]c2cc(C(=O)NCc3cccnc3)ccc2c1=O	-1.7%
Cn1c(=O)n(C)c2cc(C(=O)Nc3ccc4c(c3)OCO4)ccc21	-11.4%
COc1ccccc1N1CCN(C(=O)c2cc3c(-c4ccc(Cl)cc4)nn(C)c3s2)CC1	97.6% (active)
CC(N)C12CC3CC(CC(O)(C3)C1)C2 (stereo not given)	-4%
CCOC(=O)CNC(=O)CSc1nnc(-c2cccc(OC)c2)n1CC	9.9%
Cc1ccc(OCC(=O)Nn2cnc3ccccc32)cc1	6.6%
O=C(NC1(C(F)(F)F)NC(=O)N(Cc2cccnc2)C1=O)c1ccccc1Cl (stereo not given)	2.6%
Cn1c(=N)n(CC(O)c2ccccc2)c2ccccc21 (stereo not given)	-27.2%

Compound	inhibition
Cc1ccsc1CNn1cnnc1SCc1ccccc1F	13.9%
COc1ccc(S(=O)(=O)Nc2ccc3oc(C)c(C(C)=O)c3c2)cc1	67.2% (active)
NS(=O)(=O)c1ccc(NS(=O)(=O)/C=C/c2ccccc2)cc1	47.3%
CCCOC(=O)Nc1ccccc1C(N)=O	-7.2%
CCOC(=O)c1nnn(-c2nonc2-n2cccc2)c1CN1CCOCC1	16.6%
COc1ccc(N2CCN(C(c3cc4ccc(C)cc4[nH]c3=O)c3nnnn3C3CCCC3)CC2)cc1 (stereo not given)	75.7% (active)
O=C(CSc1nnc2scc(-c3ccc(F)cc3)n12)NCc1ccco1	55% (active)
c1ccc(-c2ccnc3nc(-n4cccc4)nn23)cc1	6.8%
Cc1ccc(SCC(=O)NC(=O)NCc2ccco2)c(C)c1	30%
O=C(O)C1C2C=CC(C2)C1C(=O)N1CCN(CCO)CC1 (stereo not given)	10.3%
CCOC(=O)Cc1csc(NC(NC(=O)OCC)(C(F)(F)F)C(F)(F)F)n1	22.3%
Cc1ccc(NC(=O)CN2CCc3ccccc3C2)cc1	87.4% (active)
Oc1ccc(-c2csc(Nc3cccnc3)n2)cc1	37.6%
Cc1nc2cc(-c3ccc(F)cc3)nn2c(N2CCOCC2)c1C	8.9%
O=C1CC(c2cccc(F)c2)C2=C(CCCC2=O)N1 (stereo not given)	12.1%
Cc1cc(NC(=O)CCC2COc3ccccc3O2)no1 (stereo not given)	7.1%
COc1ccc(CCNS(=O)(=O)c2ccc(C(=O)NCc3ccco3)cc2)cc1OC	71.8% (active)
CCOC(=O)c1c(C)nc(-c2ccccc2)nc1NC(=O)C(C)C	23%
Cc1noc(C)c1S(=O)(=O)N(CC(=O)Nc1ccc2c(c1)OCCO2)c1ccc(C(C)C)cc1	72.5% (active)
Cc1ccc(-n2nc3cc(Cl)c(NC(=O)c4ccco4)cc3n2)cc1	15.7%
COc1ccccc1-c1nc(C#N)c(N2CCC(C(N)=O)CC2)o1	-9.8%
Cc1ccccc1C(=O)NCCN=C1NS(=O)(=O)c2ccccc21	7.9%
O=C(O)CN1C(=O)CC(Cc2ccccc2)C1=O (stereo not given)	7.4%
Clc1ccc(-c2nnc(-c3ccccc3)nc2N2CCSCC2)cc1	59.2% (active)

Compound	inhibition
CCOC(=O)CSc1nc2c(sc(=S)n2CCc2ccccc2)c(=O)n1Cc1ccco1	66.9% (active)
Cn1c2c(c(=O)n(C)c1=O)C(c1ccc(O)cc1)Nc1ccccc1O2 (stereo not given)	19.1%
Cc1cc(C(=O)N2CCN(c3ccccn3)CC2)c(C)o1	12.4%
Cc1ccc(-c2nc(COC(=O)c3c(C)noc3C)cs2)cc1	28%
CC(C)(C)c1ccc(C(=O)NNC(=O)Cc2ccccc2)cc1	6.1%
COc1ccc(C(C#N)N2N=C(C)CC2(C)C)cc1 (stereo not given)	-2.1%
COc1ccc(CCn2c(-c3ccco3)nc3nc4ccccc4nc32)cc1OC	34.7%
Cc1cc(NC(=O)CSc2nnc(-c3ccc(Cl)s3)o2)no1	18.4%
O=C(CSc1nnc(-c2cnccn2)n1Cc1ccco1)c1ccc(Cl)c(Cl)c1	28.8%
Cc1nc(NC(=O)C23CCC(C)(C(=O)O2)C3(C)C)sc1C (stereo not given)	-3.9%
COc1ccc(-c2n[nH]c(C)c2-c2ccc(OC)c(OC)c2)c(O)c1	98.8% (active)
COC(=O)Cn1c2ccc(C)cc2c2nc(C)sc21	22.4%
COCCNC(=O)COc1ccc(C)c(C)c1	-28.7%
Cc1nn(CC(=O)Nc2nc3ccccc3s2)c(C)c1[N+](=O)[O-]	89.2% (active)
CCOC(=O)Cn1c(CN(Cc2ccccc2)Cc2ccccc2)nc2c1c(=O)[nH]c(=O)n2C	48.8%
Cc1cccc(N2C(=O)C3C(c4ccccc4)OC4(C(=O)c5ccccc5C4=O)C3C2=O)c1 (stereo not given)	-8.4%
COc1ccc(-c2nc(CS(=O)CC(=O)NCc3cccnc3)c(C)o2)cc1OC (stereo not given)	47.2%
Cc1cccc(C)c1NC(=O)CCS(=O)(=O)c1cccc2nsnc12	-1%
CCOc1ccc(-c2cn(S(=O)(=O)c3cccc4nsnc34)nc2N)cc1	62.6% (active)
COC(=O)c1ccc(NC(=O)CSc2nnc(Cc3cccn3C)n2-c2ccc(F)cc2)cc1	19.2%
CCOc1ccc(-c2nnn(CC(=O)N3CCN(c4ccc(F)cc4)CC3)n2)cc1OCC	-6.1%
CSC1=N/C(=C\c2ccc3c(c2)OCO3)C(=O)S1	1.7%
O=C1CSC2=NCN(c3ccccc3)CN12	26.1%
COc1ccc(C2C3=C(OC(C)=O)c4ccccc4C3=Nc3c2c(=O)n(C)c(=O)n3C)cc1 (stereo not given)	7.6%

Compound	inhibition
O=C(O)CC(c1ccccc1)n1cnnn1 (stereo not given)	-7.7%
Cc1no[n+]([O-])c1COc1ccccc1/C=C1\NC(=S)NC1=O	30.2%
O=C(c1cc(-c2ccccc2O)on1)N1CCCC1	-51.3%
Cc1[nH]c2ccccc2c1C(=O)CSCC(=O)O	-30.3%
COc1ccc2c(Cl)c(C(=O)NCc3ccco3)sc2c1	-31.6%
Nc1nonc1-c1nc2ccccc2n1Cc1ccc(F)cc1	27.7%
c1ccc2c(NCC3CCCO3)nc(-c3ccncc3)nc2c1 (stereo not given)	83% (active)
CSc1nsc(SC)c1NC(=O)OC1CCCCC1	21.9%
O=[N+]([O-])c1ccc(Oc2ccc(F)cc2Br)c2ccncc12	6.1%
Cc1[nH][nH]c(=O)c1C(c1ccc(-c2ccc(Cl)cc2)o1)c1c(C)[nH][nH]c1=O	22.5%
COC(=O)c1cc(OC)c(OC)cc1NC(=O)CSc1ccc(C)cc1	21.1%
CN(C)/C=C(\C#N)C(=O)c1cccnc1Oc1cccc(F)c1	12.2%
NS(=O)(=O)c1cccnc1Nc1cccc(Cl)c1	5.6%
CC(C)(C)Oc1ncc(Br)c(OC(C)(C)C)n1	-16.6%
Cc1cc(C)c(C)c(S(=O)(=O)Nc2ccc(O)cc2)c1C	-16.6%
Cc1cc(NC(=O)COn2nnc3ccccc32)no1	24.9%
C=CCn1c(COc2ccccc2F)nnc1SCC(=O)N1CC(=O)Nc2ccccc21	12.5%
CCn1c(CNc2ccc(OC)cc2)nnc1SCC(=O)c1ccc(OC)cc1	25.4%
O=C(Cn1cc(C(=O)c2cccs2)c2ccccc21)NCc1cccs1	93.7% (active)
CC(C)CC(=O)Nc1cc(C(F)(F)F)ccc1N1CCOCC1	9.9%
CCOc1ccc(S(=O)(=O)NCCSc2ccccc2)cc1	75.7% (active)
CCOC(=O)c1cc2c(ccn2C)n1CC(=O)N1CCC(C)CC1	29.1%
CCOC(=O)Nc1ccc(S(=O)(=O)N(C)C(C)C)cc1	32%
